Experimental data taken from PubChem BioAssay.
This is one part of the list. Active and inactive are the calls of the source.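 How the source made its calls, unless noted: active means GFP response above 150% of the DMSO level; inconclusive means fewer than 70 events counted for a yeast strain; inactive means the rest.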

Key:
[1] = RPL19A-GFP modulators, yeast TOR pathway, confirmation, cell-based, S. cerevisiae, flow cytometry, cherry picks, mother/daughter gates (AID 2270;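 active means GFP response below 50% of the DMSO control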); conditions: S. cerevisiae RPL19A-GFP strain, 3 h, at 10 µM, stronger effect = lower value, 100 = same GFP as DMSO wells
[2] = LAP4-GFP expression modulators in yeast, confirmation, cell-based, cherry picks, flow cytometry, mother/daughter gates (AID 2271;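 active means GFP response above 150% of the DMSO control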;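 further: ratio of sample to DMSO plate mean so 100% equals DMSO level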); conditions: S. cerevisiae LAP4-GFP strain, 3 h, at 10 µM, stronger effect = higher value, 100 means same as DMSO control
[3] = modulators of MEP2-GFP levels in yeast, confirmation, S. cerevisiae, flow cytometry GFP, cherry picks (AID 2272;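 active means GFP response above 150% of the DMSO control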;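 further: ratio of well signal to plate DMSO mean so 100% equals DMSO level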); conditions: S. cerevisiae MEP2-GFP strain, 3 h, at 10 µM, stronger effect = higher value
[4] = AGP1-GFP expression modulators, hit retest, confirmation, cell-based, flow cytometry, S. cerevisiae, cherry picks (AID 2273);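 further: median GFP channel fluorescence over the whole cell population gate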; conditions: S. cerevisiae AGP1-GFP strain, 3 h, at 10 µM
[5] = modulators of CIT2-GFP expression in yeast, confirmation, S. cerevisiae, GFP fusion, cherry picks, mother/daughter gates (AID 2274); conditions: S. cerevisiae CIT2-GFP strain, flow cytometry, 3 h, at 10 µM, stronger effect = higher value
[6] = compound autofluorescence in yeast s288c, dose response, artefact control for yeast TOR pathway GFP screen, s288c strain (AID 2757;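 active means fluorescence span over the dose series, or activity score, above about 33, limit read from the data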;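 further: thousands of bead-calibrated equivalent soluble fluorophore molecules from median cell fluorescence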); conditions: S. cerevisiae s288c, 520 nm autofluorescence, flow cytometry, 3 h; at 33 µM; stronger effect = higher value; zero means same as solvent-only cells
[7] = measured here: daughter cell gate
[8] = measured here: mother cell gate
[9] = measured here: daughter cell gate response
[10] = measured here: mother cell gate response

| SMILES | GFP response vs DMSO [1] | GFP response vs DMSO [1, 7] [%] | GFP response vs DMSO [1, 8] [%] | GFP response relative to DMSO [2] | GFP response relative to DMSO [2, 9] [%] | GFP response relative to DMSO [2, 10] [%] | GFP response vs DMSO [3] | GFP response, % of DMSO [4] | GFP response, % of DMSO [5] | GFP response, % of DMSO [5, 7] [%] | GFP response, % of DMSO [5, 8] [%] | fluorescence change (kMESF span) [6] |
| --- | --- | --- | --- | --- | --- | --- | --- | --- | --- | --- | --- | --- |
| COc1cccc2c1Oc1ncccc1N(C(=O)CCC(=O)NCc1ccccc1F)C2 | 100% (inactive) | 101 | 101 | 142% (inactive) | 147 | 139 | 135% (inactive) | 105% (inactive) | 148% (inactive) | 150 | 147 |  |
| C[n+]1ccc(/C=C/c2c[nH]c3ccccc23)cc1 | 107% (inactive) | 105 | 107 | 143% (inactive) | 143 | 143 | 187% (active) | 107% (inactive) | 145% (inactive) | 142 | 146 | 5.54 (inactive) |
| COc1ccccc1CN1C(=O)c2cccc3cccc(c23)C1=O | 100% (inactive) | 100 | 100 | 91.9% (inactive) | 90.7 | 91.6 | 104% (inactive) | 108% (inactive) | 99.3% (inactive) | 100 | 98 |  |
| Cc1ccc(/C=C2/C(=O)ON=C2c2ccccc2)o1 | 90.4% (inactive) | 87.7 | 82.8 | 250% (active) |  | 219 | 129% (inactive) | 88.4% (inactive) | 92.1% (inactive) | 90.9 | 77 |  |
